The results in this text go back to PubChem BioAssay AID492953 (The Scripps Research Institute Molecular Screening Center, 2010).

In all, about 340,000 compounds went through this assay and about 4,200 (1.2%) were called active. Many of the other results were omitted from the sample, so actives are more common in it than they were. A number with no mark means an inactive call.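 The calls were made as follows: active = inhibition above the mean of all tested compounds plus 3 SD (cut at about 24% in these data); inactive = the rest.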

As a reminder, the inhibition is the relative decrease from the control value, in per cent.

Sequence of Platelet-activating factor acetylhydrolase IB subunit alpha2 (Homo sapiens) (P68402 whole entry, looked up): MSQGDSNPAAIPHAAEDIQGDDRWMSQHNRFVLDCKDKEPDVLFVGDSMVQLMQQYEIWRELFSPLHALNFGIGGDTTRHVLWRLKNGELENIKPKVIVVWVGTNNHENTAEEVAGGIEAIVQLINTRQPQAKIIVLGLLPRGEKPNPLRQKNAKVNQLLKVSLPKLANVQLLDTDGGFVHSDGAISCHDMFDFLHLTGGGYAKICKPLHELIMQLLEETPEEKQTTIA

The experiment concerns the target Platelet-activating factor acetylhydrolase IB subunit alpha2 (Homo sapiens) (UniProt P68402). In words: inhibition of PAF acetylhydrolase 1b subunit 2 – biochemical, fluorescence polarization, human, primary screen (AID 492953).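 Also: 0% = enzyme with DMSO and 100% = wells lacking PAFAH1B2.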 As to conditions: recombinant PAFAH1B2, FP-rhodamine activity probe, at 3.39 µM, active compounds read high.
Regarding `CC/C(=N\NC(=O)c1ccccc1O)c1c(O)n(Cc2ccccc2)c(=O)[nH]c1=O`, the inhibition is 26.1% (active).
In the case of `Cc1cccc(OP(=O)(Oc2cccc(C)c2)OC(c2ccccc2)C(F)(F)F)c1` (stereo not given) it was 10.7%; in that of `Cc1ccc(Cn2c(C)c3cnn(CC(=O)N4CCC5(CC4)OCCO5)c(=O)c3c2C)cc1`, 4.99%; in that of `CCC(=NCc1ccco1)c1c(O)n(Cc2ccccc2)c(=O)[nH]c1=O`, 3.82%.
Consider `N[C@@H](Cc1c[nH]c2ccccc12)c1nnc(SCc2c(F)cccc2Cl)o1`, for which the inhibition is 3.92%.
In the case of `O=c1[nH]c(O)c(C=Nc2cc(F)cc(F)c2)c(=O)[nH]1`, the inhibition is -5.42%.
Consider `CN(C)CC1Oc2ccccc2OC1(O)c1ccccc1` (stereo not given), for which the inhibition was 0.51%.
As to `CCOC(=O)C1(c2ccccc2)CCN(CC(O)c2ccc(NC(C)=O)cc2)CC1` (stereo not given), the inhibition was 0.73%.
Regarding `O=C1N=c2ccccc2=C/C1=C\c1c(O)[nH]c(=S)[nH]c1=O`, the inhibition is 3.53%.
In the case of `CC(C)(C)c1ccc(CN2C(=O)CN=C(c3ccccc3)c3ccccc32)cc1` it was 88% (active); in that of `CC1=CC(=Cc2sc3ccccc3[n+]2C)C=C(C)O1`, -0.8%.
In the case of `CCC(C)(O)C(=O)OC1C(=O)OC2CC3C(C)=CC(=O)C(O)C3(C)C3C4(O)OCC23C1C(C)C4O` (stereo not given) it was -0.05%; in that of `CNC(=O)O/N=C(\N)Cc1csc2ccccc12`, 7.09%; in that of `O=C(OCCN1CCOCC1)C1(c2ccccc2)CCCC1`, 36.1% (active).
Take `Cc1ccc(N(C)C(=O)Oc2cccc3ccc(C)nc23)cc1`: the inhibition was 2.03%.
Take `CCCCCn1c(=O)c(C(=O)Nc2c(C)n(C)n(-c3ccccc3)c2=O)c(O)c2ccccc21`: the inhibition is -3.03%.
In the case of `O=C(NCC(c1cccnc1)N1CCN(c2ccccc2)CC1)Oc1ccccc1` (stereo not given) it was 4.28%.
In the case of `O=C(CSC1c2ccccc2-c2ccccc21)N/N=C/c1ccccc1` it was 8.06%.
In the case of `c1ccc(CCN2CCC3(CC2)OCCO3)cc1` it was 3.22%; in that of `Cc1ccc2c(c1)=C/C(=C\c1c(O)[nH]c(=O)[nH]c1=O)C(=O)N=2`, 24.9% (active); in that of `O=C(N/N=C/c1c(O)n(Cc2ccccc2)c(=O)[nH]c1=O)c1ccccc1`, 18.9%.
As to `Nc1ccc(C(=O)N/N=C2/CN3CCC2CC3)cc1`, the inhibition was -0.84%.
In the case of `CN(C)CC1CCCCC1OC(=O)c1ccc(Cl)c(Cl)c1` (stereo not given), the inhibition is -0.45%.
For the compound `CNC(=O)O/N=C(\N)Cc1csc2ccc(Cl)cc12`, the inhibition was 71.7% (active).
In the case of `CCCCCCN=C(CC)c1c(O)n(CCCC)c(=O)[nH]c1=O` it was 5.01%.
